In the library only some 7.4% were active in any assay of this set; here they are far more common.
FLuc counter – qHTS profiling assay for firefly luciferase inhibitor/activator using purifed enzyme and Km concentrations of substrates (counterscreen for miR-21 project); purified FLuc, Km substrates, luminescence inhibition; Potency, µM (top dose mostly 57.5 µM), actives largely listed as inhibitors; hit rate 6.9% among 360,000; note: nearly all actives have a fitted effect of over 55% in size
Target sequence (P08659 whole entry, looked up): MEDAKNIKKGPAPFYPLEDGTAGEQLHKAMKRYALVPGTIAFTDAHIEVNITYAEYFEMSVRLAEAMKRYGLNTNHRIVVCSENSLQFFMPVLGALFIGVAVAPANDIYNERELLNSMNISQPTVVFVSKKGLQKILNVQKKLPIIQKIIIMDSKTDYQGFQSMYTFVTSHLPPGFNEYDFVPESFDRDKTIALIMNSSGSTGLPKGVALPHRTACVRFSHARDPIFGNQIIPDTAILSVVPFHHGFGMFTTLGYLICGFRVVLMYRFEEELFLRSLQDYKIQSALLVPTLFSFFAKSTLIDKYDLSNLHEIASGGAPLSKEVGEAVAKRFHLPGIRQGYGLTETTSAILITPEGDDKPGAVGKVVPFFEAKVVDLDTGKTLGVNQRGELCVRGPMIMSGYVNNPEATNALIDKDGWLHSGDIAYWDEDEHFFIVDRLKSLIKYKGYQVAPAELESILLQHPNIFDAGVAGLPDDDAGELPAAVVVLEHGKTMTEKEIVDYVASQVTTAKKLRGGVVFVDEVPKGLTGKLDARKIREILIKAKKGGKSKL
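Purified P. pyralis luciferase, 10 nM final, with Km-level 10 uM D-luciferin and 10 uM ATP in 50 mM Tris acetate pH 7.5, 10 mM Mg acetate, 0.01% Tween-20, 0.05% BSA; 6-point qHTS titration about 60 µM downward; luminescence read.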
ELG1 genotox – qHTS screen for small molecules that induce genotoxicity in human embryonic kidney (HEK293T) cells expressing luciferase-tagged ELG1; HEK293T ELG1-luciferase reporter, luminescence, 16 h; Potency, µM (doses to about 46 µM), most hits filed as activators; hit rate 1.3% among 330,000; AID 504466, 2011; note: nearly all actives have a fitted effect of over 60% in size
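Genotoxicity was scored as increased ELG1-luciferase reporter signal, measured by ONE-Glo luminescence (30 min, room temperature). Compound or vehicle exposure of the HEK293T reporter cells lasted 16 hr at 37°C.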
KinaseGlo FLuc – Counterscreen for Luciferase (Kinase-Glo TM) Inhibition. Luciferin 4-monooxygenase (Photuris pensylvanica), Q27757. Kinase-Glo luciferase, ATP luminescence, 8 min. Potency, µM (highest dose often 38.3 µM), most hits filed as inhibitors. hit rate 0.28% among 200,000. AID 1379, 2008; note: nearly all actives have a fitted effect of over 60% in size
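Luminescence was the read-out, taken after 8-minute incubation at ambient temperature. Luciferase turned over luciferin with 10 uM ATP in imidazole pH 7.2 buffer containing KCl, MgCl2, Tween 20 and BSA.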
Rab9 promoter act – qHTS Assay for Rab9 Promoter Activators | Huh7 Rab9 promoter-luciferase reporter, luminescence, 24 h | Potency, µM (highest dose often 9.22 µM), actives largely listed as activators | hit rate 2.8% among 320,000 | AID 485297, 2010; note: nearly all actives have a fitted effect of over 60% in size
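Rab9 promoter-driven luciferase in stably transfected Huh7 cells; 1500 cells/well rested 2 h, exposed to compound in DMSO for 24 h at 37 °C, 5% CO2. Luminescence read 10 min after adding luciferase reagent at ambient temperature.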
SMN2 splice up – qHTS Assay for Enhancers of SMN2 Splice Variant Expression; HEK293 SMN2-luciferase splicing reporter, luminescence, 30-36 h; Potency, µM (doses to about 46.1 µM), actives largely listed as activators; hit rate 2.8% among 210,000; AID 1458, 2008; note: nearly all actives have a fitted effect of over 55% in size
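HEK293 cells carry an SMN2 minigene-luciferase reporter in which exon 7 inclusion puts luciferase in frame. Cells were seeded at 2000 cells/well, attached for 10-12 hours, then exposed to compounds for 30-36 hours at 37C before ONE-Glo luminescence.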
NPC1 prom act – qHTS Assay for NPC1 Promoter Activators. hit rate 2.4% among 320,000. Potency, µM (series often up to 9.22 µM), most hits filed as activators. AID 485313, 2010. Huh7 NPC1 promoter luciferase reporter, 24 h; note: nearly all actives have a fitted effect of over 60% in size
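Stably transfected Huh7 (NPC1 promoter→luciferase), 1500 cells/well in Opti-MEM + 10% FBS, 2 h settle, then compound 24 h at 37 °C. Luminescence after 10 min with Amplite reagent.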
Hits are given with their value; n = inactive; u = inconclusive; x = no result given; [ ] = remark or other dose. Calls come from the whole dose curve; as a rule, active = well fitted curve in the direction sought with a large enough effect; inconclusive = small, poorly fitted or top-dose-only effect, or another doubt; inactive = no such curve, though single readings can be large; an effect the other way counts as inactive or inconclusive.

SMILES	FLuc counter	ELG1 genotox	KinaseGlo FLuc	Rab9 promoter act	SMN2 splice up	NPC1 prom act
CCc1ccc(-n2c(CCC(=O)O)ccc2-c2ccc(F)cc2)cc1	u	x	x	x	n	x
COc1ccc(-c2ccc(SCC(=O)NCc3ccco3)nn2)cc1OC	21.3µM	n	n	n	n	n
O=C(CNS(=O)(=O)c1cccc(Cl)c1)Nc1ccc(-c2nc3ccccc3s2)cc1	15µM	8.2µM	n	1.6µM	4.5µM	u
CCCOc1ccccc1/C=C(\C#N)C(=O)Nc1cccnc1	19µM	u	x	n	x	n
COc1ccc(-c2nnn(Cc3ccccc3F)n2)cc1	11µM	u	n	3.2µM	16µM	3.5µM
O=C(Nc1ccc2c(c1)OCCO2)c1oc2ccccc2c1NC(=O)C1CC1	u	n	n	n	u	n
COCCCNC(=O)C1CCN(c2nnc(-n3cccc3CNc3ccc(C)cc3)s2)CC1	n	x	x	x	n	x
O=C(O)/C=C\C(=O)NNC(=O)c1cc(-c2ccccc2)n[nH]1	10.7µM	n	x	n	x	n
CC(=O)Nc1ccc(/C(C)=N/NC(=O)c2ccc(CN3CCOCC3)cc2)cc1	n	n	n	n	n	n
O=C(c1cc(-c2ccc(Cl)cc2Cl)on1)N1CCCC1	0.43µM	2.9µM	x	1µM	x	0.89µM
CC(=O)c1ccc(NC(=O)NC2CCCCCCC2)cc1	12µM	8.2µM	x	1.8µM	x	1.6µM
COc1ccc(NC(=S)NC(=O)c2ccccc2Cl)cc1	u	n	n	u	x	n
CN(C)c1ccc(N/C=C/C(=O)C(C)(C)C)cc1	5.4µM	u	n	n	n	n
Cc1ccc(C(=O)OCC(=O)NCc2ccco2)cc1C	n	n	x	n	x	n
O=C(OCC(=O)N1CCOCC1)c1ccccc1OCc1ccccc1Cl	x	n	x	x	x	x
CCOC(=O)c1sc(Nc2ccccc2Cl)nc1C	15µM	u	x	u	x	u
CCCCCc1ccc(-c2ccc(/C=C/C(N)=O)cc2)nc1	4.8µM	n	n	u	n	u
COc1ccc(C2=NCCn3cccc32)c(OC)c1	n	n	n	n	n	n
COc1ccc(C(=O)N2CCC3(CC2)CN(c2ncccn2)C3)cc1	x	x	n	x	n	x
NC(=O)NC1NC(=O)NC1=O (stereo not given)	n	n	n	n	n	n
Cc1c(C(=O)NCc2ccoc2)oc2ccc3c(c12)C(=O)CC(C)(C)O3	8.5µM	u	n	u	16µM	u
Nc1c(-c2ccccc2)cnn1-c1cccc([N+](=O)[O-])c1	15µM	u	n	u	n	u
O=C1CC(c2ccccc2)Oc2cc(O)ccc21 (stereo not given)	n	n	x	n	x	n
O=C(O)C1CCC(c2ccc(-c3ccccc3)cc2)CC1 (stereo not given)	6.7µM	u	x	u	x	2.8µM
COc1ccc(CN=C2NC(=O)CC(C(=O)Nc3ccccc3C)S2)cc1 (stereo not given)	n	n	x	n	x	n
SMILES	FLuc counter	ELG1 genotox	KinaseGlo FLuc	Rab9 promoter act	SMN2 splice up	NPC1 prom act
O=C(/C=C/c1cccc([N+](=O)[O-])c1)Nc1cccc(NC(=O)c2cccs2)c1	u	n	n	n	n	n
Cc1cccnc1NC(=S)NC(=O)c1cccs1	13.5µM	u	n	3.55µM	3.16µM	u
C=CCn1c(SCC(N)=O)nc2scc(-c3ccc(C)o3)c2c1=O	4.8µM	u	n	2.5µM	x	u
O=C(OCCOc1ccccc1Cl)c1ccc(-n2cnnn2)cc1	21.3µM	n	n	n	n	n
CN1CCN(c2ccc(-c3cccc(NC(=O)COc4ccccc4)c3)nn2)CC1	1.5µM	2.6µM	x	1.6µM	x	1.6µM
Cc1ccccc1C(=O)Nc1ccc(C(=O)N/N=C/c2ccccn2)cc1	n	n	x	n	x	n
CCOC(=O)c1sc(NC(=O)Nc2cccc(Cl)c2)cc1C	1.7µM	u	n	u	u	2.5µM
O=S(=O)(c1cccs1)N1CCN(Cc2nc3ccccc3s2)CC1	17µM	n	n	n	n	n
CCN(CC)C(=O)CSc1ncnc2c(-c3cccs3)nsc12	n[2.3 µM]	n	n	3.2µM	n	u
Cc1ccc(CN2CCN(CC(=O)NCc3ccccc3Cl)C2=O)cc1	n	x	x	x	n	x
CCOC(=O)Cc1cc(=O)n2[nH]c(-c3ccc(Cl)cc3)cc2n1	13µM	n	n	n	n	n
O=C1Nc2ccccc2/C1=C/C(=O)c1cccs1	15µM	n	n	n	u	n
CC(=O)N1CCC(=NNc2nc3ccccc3[nH]2)CC1	u	n	n	n	u	n
Cc1ccc(NC(=O)Cn2c(/C=C/c3ccccc3)nc3ccccc32)cc1C	u	u	n	n	n	n
O=C(NNC(=O)c1cc(Cl)ccc1[N+](=O)[O-])c1csc(N2CCOCC2)n1	n	n	x	n	x	n
O=C1N/C(=N/Nc2ccccc2)S/C1=C\c1ccccc1	13.5µM	n	n	n	u	n
CCn1c(COc2ccc(C)cc2)nc2ccccc21	8.49µM	n	n	2.82µM	x	u
COc1cccc(/C=C2\SC(=S)N(N3C(=O)CCCC3=O)C2=O)c1	21.3µM	n	n	n	n	n
Cc1[nH]c2ccccc2c1C(=O)/C=C\c1ccccc1Cl	6µM	u	n	u	u	u
CCOc1ccc(-c2cnc3ccccc3n2)cc1	0.169µM	0.517µM	x	n	x	u
COCCn1cnnc1SCC(=O)Nc1ccc(Br)cc1F	n	n	n	n	n	n
CC1CCC(NC(=O)C2(C)Cc3ccccc3C(=O)N2Cc2ccc(Cl)cc2)CC1 (stereo not given)	n	x	x	x	n	x
O=C(Nc1cccc2nsnc12)c1ccc2c(c1)OCCO2	10.7µM	u	n	3.55µM	u	u
COc1cccc(-n2c(SCC(=O)N3CCCc4ccccc43)nc3c([nH]c4ccccc43)c2=O)c1	n	x	x	x	x	x
CCOc1ccc(NC(=O)COC(=O)CCN2C(=O)C3CC=CCC3C2=O)cc1OCC (stereo not given)	n	n	x	n	x	n
SMILES	FLuc counter	ELG1 genotox	KinaseGlo FLuc	Rab9 promoter act	SMN2 splice up	NPC1 prom act
O=C(NC1CC1)c1sc2cc(Cl)ccc2c1Cl	6.75µM	u	x	u	x	u
COC(=O)c1ccc(/C=C2/SC(=S)N(CCCC(=O)Nc3ccccn3)C2=O)cc1	u	n	n	n	n	n
O=C(CN1C(=O)NC(Cc2c[nH]c3ccccc23)C1=O)Nc1ccc(F)cc1F (stereo not given)	x	n	x	x	x	x
O=C(NCc1cccnc1)c1cn(-c2ccccc2)nc1-c1ccccc1	21µM	n	n	n	n	n
Nc1nccc(/C=C/c2c(F)cccc2Cl)n1	24µM	u	n	u	u	n
CCN1CCCC1CNC(=O)c1cc([N+](=O)[O-])c(N(C)C)cc1OC (stereo not given)	n	n	x	n	x	n

Screens as filed in PubChem BioAssay.
